D1 PAM: Potentiators of Human D1 Dopamine Receptor: qHTS. potentiation, % at 10 µM. actives 0.036% (n = 360,000). HEK293 TREx D1 cells, calcium flux, dopamine EC20 potentiation. D(1A) dopamine receptor (Homo sapiens), P21728; in the data active means potentiation above about 30%
D1 ag: Allosteric Agonists of the Human D1 Dopamine Receptor: qHTS. HEK293 T-REx D1 cells, calcium flux, agonist mode. activation, % at 2 µM. D(1A) dopamine receptor (Homo sapiens), P21728. actives 1% (n = 360,000); in the data active means activation above about 30%
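Inducible HEK293 T-REx D1 cells, force-coupled to calcium signalling, were plated at 4000 cells/well with tetracycline and held overnight at 30 C. After no-wash calcium dye loading, compound-evoked calcium rise over 180 s flagged agonists.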
DRD3 agonist: qHTS of D3 Dopamine Receptor Agonist: qHTS | actives 0.58% (n = 410,000) | D3R DiscoveRx beta-arrestin cells, luminescence, 90 min | max activation, % | AID 652048, 2013; in the data active means max activation above about 30%
Target sequence (P35462 whole entry, looked up): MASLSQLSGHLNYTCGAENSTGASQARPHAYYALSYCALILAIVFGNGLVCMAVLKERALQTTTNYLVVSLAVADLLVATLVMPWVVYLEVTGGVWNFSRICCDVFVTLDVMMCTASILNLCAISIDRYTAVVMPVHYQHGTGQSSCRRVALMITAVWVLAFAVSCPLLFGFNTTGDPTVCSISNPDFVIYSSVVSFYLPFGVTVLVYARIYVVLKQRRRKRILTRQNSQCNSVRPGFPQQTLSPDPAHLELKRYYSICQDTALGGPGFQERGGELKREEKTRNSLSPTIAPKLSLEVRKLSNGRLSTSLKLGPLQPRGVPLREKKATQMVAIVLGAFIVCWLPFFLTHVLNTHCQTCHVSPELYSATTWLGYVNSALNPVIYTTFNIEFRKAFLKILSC
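Agonist-mode cell screen: cells plated at 1500/well and incubated overnight at 37 °C, then exposed to library compounds for 90 min at 37 °C. Detection reagent was added for 30–60 min at room temperature, and luminescence was read.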
D1 antagonist: Antagonist of Human D 1 Dopamine Receptor: qHTS. HEK293 TREx D1 cells, calcium flux, dopamine EC80; stronger effect = lower value. activity change, negative = inhibition, % at 10 µM. actives 3.2% (n = 360,000). D(1A) dopamine receptor (Homo sapiens), P21728; in the data active means activity change below about -30%
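Using tetracycline-induced force-coupled D1 Hek293 cells and a calcium dye, signals were followed for 180 s after compound, then for 180 s after EC80 dopamine, to detect inhibitors.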
DRD3 antagonist: qHTS of D3 Dopamine Receptor Antagonist: qHTS. actives 2.5% (n = 360,000). D3R cells, DiscoveRx beta-arrestin luminescence, antagonist mode; stronger effect = lower value. D(3) dopamine receptor (Homo sapiens), P35462. max response, negative = inhibition, %. AID 652054, 2013; in the data active means max response below about -50%; inconclusive means no clear call, values can overlap the other calls
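Cells plated overnight at 1500 cells/well, then exposed to library compounds with dopamine controls for 90 minutes at 37 degrees C. DiscoveRx reagent added for 30–60 minutes at room temperature; luminescence read, quantitative HTS format.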
Hits are given with their value; 0 = inactive; ? = inconclusive; - = no result shown. Most compounds without a hit are left out; they make up all but 6.1% or so of the library.

SMILES | D1 PAM | D1 ag | DRD3 agonist | D1 antagonist | DRD3 antagonist
c1ccc(-c2ccc(OCCCNC3CCCC3)cc2)cc1 | 0 | 41 | 0 | -37 | 0
O=C(NC(=S)Nc1ccccc1N1CCOCC1)c1sc2ccccc2c1Cl | 0 | 0 | 0 | 0 | 0
COC(=O)c1sc(N)c(C(=O)OC)c1COC(=O)c1c(C)noc1C | 0 | 0 | 0 | 0 | -69
CCOc1ccccc1C(=O)Nc1cc(-c2ccc(C)cc2)no1 | 0 | 0 | 0 | 0 | -
C=C1C(=O)O[C@@H]2C[C@@H](C)[C@@H]3C=CC(=O)[C@@]3(C)[C@@H](OC(C)=O)[C@H]12 | 0 | 0 | 0 | 0 | -84.1
COC(=O)c1ccccc1COc1cccn2c(N(C)CC3CC3)c(C)nc12 | - | - | 0 | - | 0
O=C(NCc1ccccc1Cl)c1cc2ccccc2o1 | 0 | 34 | 0 | -33 | -
COc1cccc(-c2cnc(C(O)c3ccc(CN4CCCC4)cc3)[nH]2)c1 (centres undefined) | - | - | 0 | - | 0
C#Cc1cccc(Nc2nc(NCc3ccccc3OC)nc3ccsc23)c1 | - | - | 0 | - | 0
Cc1ccc(Nc2ncccc2C(N)=O)cc1[N+](=O)[O-] | 0 | 0 | 0 | 0 | 0
CCCCN(CC)CCNC(=O)c1cc2c(=O)[nH]c3ccccc3c2s1 | 0 | 0 | 0 | 0 | -54.2
O=C(Nc1ccc2cn[nH]c2c1)c1c(Cl)cccc1Cl | 0 | 0 | 0 | 0 | 0
O=C(O)c1ccccc1C(=O)Nc1cccc([N+](=O)[O-])c1 | 0 | 0 | 0 | 0 | 0
Cc1ccccc1Cn1c(=O)n(CCC(=O)NCc2ccc3c(c2)OCO3)c(=O)c2ccccc21 | 0 | 0 | 0 | 0 | 0
Nc1sc2c(c1C(=O)NC1CCS(=O)(=O)C1)CCC2 (centres undefined) | 0 | 0 | 0 | 0 | 0
CCCCCC(=O)NNC(=O)c1c(O)c2ccccc2n(CC)c1=O | 0 | 0 | 0 | 0 | ?
O=C(CCSc1ccc(Cl)c(Cl)c1)NC12CC3CC(CC(C3)C1)C2 | 0 | 40.5 | 0 | 0 | 0
CCOc1ccc2nc(NC(=O)CS(=O)(=O)c3ccccc3)sc2c1 | 0 | 0 | 32 | 0 | 0
CCN(CC)C(=O)C1=C(C)N(CCCOC)C(=O)C(CC(=O)NC2CC2)C1 (centres undefined) | - | - | 0 | - | -115.6
CC(=O)OC1C(OC(C)=O)C2C(C)CC3OC(=O)C(C)C3CC2(C)C1OC(C)=O (centres undefined) | - | - | 0 | - | 0
O=C(COc1ccccc1F)Nc1ccc2nc(SCC(=O)N3CCCC3)sc2c1 | 0 | 0 | 0 | 0 | -
CCC(CC)C(=O)Nc1cccc(C(=O)N2CCOCC2)c1 | 0 | 0 | 0 | -32 | 0
COCCn1c(=NC(=O)c2nc3ccccc3s2)sc2cc(S(C)(=O)=O)ccc21 | 0 | 0 | 0 | -85 | 0
CCCN(CCC(=O)Nc1cc(OC)cc(OC)c1)CC1CC1 | 0 | 0 | 0 | 0 | 0
CN(C)CCCNc1oc(-c2ccc(Cl)cc2)nc1S(=O)(=O)c1ccccc1 | - | - | 0 | - | -73.1
SMILES | D1 PAM | D1 ag | DRD3 agonist | D1 antagonist | DRD3 antagonist
Cc1ccc(CNC(=O)Nc2nnc([C@@H]3C[C@H](O)[C@@H](CO)O3)s2)cc1 | - | - | 0 | - | -63
CC(C)NC(=O)Cn1c(SCC(=O)N2CCc3ccccc3C2)nc2ccccc21 | 0 | 0 | 0 | 0 | 0
CC(C)NCCCCOc1cccc(Br)c1 | 0 | 0 | 0 | 0 | ?
Cc1nc(NC(=O)c2ccco2)sc1-c1csc(Nc2ccc(Cl)cc2)n1 | 0 | 0 | 52 | 0 | 0
CCc1ccc(NC(=O)NCCCN2CCCC2=O)cc1 | 0 | 0 | 0 | 0 | 0
COc1cc2c(cc1OC)C1=C(C#N)CC/C(=N\S(=O)(=O)c3cccc(Cl)c3)N1CC2 | 0 | 0 | 0 | -74 | 0
COc1ccc(C(=O)CSc2cc(C)[nH]c(=O)n2)cc1 | 0 | 0 | 0 | 0 | -51.1
COCCCn1c(SCc2cccc(C(F)(F)F)c2)nc2cc(OC)c(OC)cc2c1=N | 0 | 0 | 0 | 0 | 0
Cc1cccc(-c2nc3ccccc3c(=O)[nH]2)c1 | 0 | 0 | 0 | -30 | 0
CC(=O)Nc1ccc(S(=O)(=O)Nc2nc3ccc([N+](=O)[O-])cc3s2)cc1 | 0 | 0 | 0 | 0 | 0
Cc1noc(Cn2c(=O)c3ccccc3n(CC(=O)Nc3ccc(F)cc3F)c2=O)n1 | 0 | 0 | 0 | 0 | -
